Experimental data reported in PubChem BioAssay AID1159580 (chemical genetic matrix, 2015).
About 2,000 (36%) of roughly 5,500 compounds were called active. Inconclusive results (about 18%) are left out. Cut-off read from the data, not from the text of the source: active = normalized growth mostly below about 0.91 (no sharp cut-off); inconclusive = no clear call, values can overlap the other calls; inactive = mostly above about 0.92. This is one part of the list.

Test: chemical genetic growth profiling, strain panel (AID 1159580);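 note: tested at 20 µM; growth read once vehicle control cultures reached saturation at 30 °C; 1 = growth at the plate median or of vehicle wells; lower values mean less growth of the strain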
Settings: S. cerevisiae deletion strains, growth OD

Measured: normalized growth

CC(=O)OC1CC2C(C)(C)CCCC2(C)C2CCC3(C)C(c4ccoc4)OC(=O)C4OC43C12C (stereo not drawn)
inactive: locus YAL013W, strain DEP1, stronger effect = lower value 0.993 | locus YBR021W, strain FUR4, stronger effect = lower value 0.981 | locus YBR229C, strain ROT2, stronger effect = lower value 0.995 | locus YCL029C, strain bik1, stronger effect = lower value 1.02 | locus YDL035C, strain GPR1, stronger effect = lower value 0.975 | locus YDL074C, strain BRE1, stronger effect = lower value 0.988 | locus YDL101C, strain DUN1, stronger effect = lower value 1.02 | locus YDL134C, strain PPH21, stronger effect = lower value 0.987 | locus YDL185W, strain tfp1, stronger effect = lower value 1.03 | locus YDL192W, strain arf1, stronger effect = lower value 1.01 | locus YDR101C, strain arx1, stronger effect = lower value 1.02 | locus YDR150W, strain NUM1, stronger effect = lower value 1 | locus YDR162C, strain NBP2, stronger effect = lower value 0.979 | locus YDR318W, strain mcm21, stronger effect = lower value 1.01 | locus YDR388W, stronger effect = lower value 1.01 | locus YDR502C, strain sam2, stronger effect = lower value 0.999 | locus YEL061C, strain CIN8, stronger effect = lower value 1 | locus YER110C, stronger effect = lower value 1.02 | locus YER155C, strain BEM2, stronger effect = lower value 1 | locus YER167W, strain BCK2, stronger effect = lower value 1 | locus YGL078C, strain dbp3, stronger effect = lower value 1.01 | locus YGL086W, strain mad1, stronger effect = lower value 1 | locus YGL248W, strain PDE1, stronger effect = lower value 1 | locus YGR135W, strain pre9, stronger effect = lower value 1 | locus YGR252W, strain gcn5, stronger effect = lower value 0.914 | locus YHR030C, strain SLT2, stronger effect = lower value 1.01 | locus YHR079C, strain IRE1 (second series), stronger effect = lower value 1.01 | locus YHR094C, strain hxt1, stronger effect = lower value 1.01 | locus YHR129C, strain ARP1, stronger effect = lower value 1 | locus YHR200W, strain rpn10, stronger effect = lower value 1 | locus YIL066C, strain RNR3, stronger effect = lower value 1 | locus YIL073C, strain SPO22, stronger effect = lower value 1.02 | locus YIL125W, strain kgd1, stronger effect = lower value 1.01 | locus YIR030C, strain dcg1, stronger effect = lower value 1.01 | locus YJL095W, strain BCK1, stronger effect = lower value 0.991 | locus YJL134W, strain LCB3, stronger effect = lower value 1.01 | locus YJL168C, strain set2, stronger effect = lower value 1.01 | locus YJL187C, strain SWE1 (second series), stronger effect = lower value 0.999 | locus YJR043C, strain POL32, stronger effect = lower value 0.978 | locus YJR075W, strain HOC1, stronger effect = lower value 0.995 | locus YKL009W, strain mrt4, stronger effect = lower value 1 | locus YKL068W, stronger effect = lower value 1.01 | locus YKL085W, strain MDH1 (second series), stronger effect = lower value 1 | locus YKL085W, strain MDH1, stronger effect = lower value 1 | locus YKL190W, strain CNB1, stronger effect = lower value 1 | locus YKR001C, strain vps1, stronger effect = lower value 0.993 | locus YLR039C, strain RIC1, stronger effect = lower value 1.01 | locus YLR058C, strain SHM2, stronger effect = lower value 1.01 | locus YLR102C, strain apc9, stronger effect = lower value 1.01 | locus YLR262C, strain YPT6, stronger effect = lower value 1.03 | locus YLR268W, strain sec22, stronger effect = lower value 1.01 | locus YLR330W, strain CHS5, stronger effect = lower value 1.01 | locus YLR342W, strain FKS1 (second series), stronger effect = lower value 0.954 | locus YLR371W, strain rom2, stronger effect = lower value 1.02 | locus YLR418C, strain cdc73, stronger effect = lower value 1.01 | locus YML016C, strain PPZ1, stronger effect = lower value 1.01 | locus YML032C, strain rad52, stronger effect = lower value 1.01 | locus YML124C, strain tub3, stronger effect = lower value 1.02 | locus YMR078C, strain ctf18, stronger effect = lower value 1.02 | locus YMR223W, strain ubp8, stronger effect = lower value 1 | locus YMR263W, strain SAP30, stronger effect = lower value 1.01 | locus YMR307W, strain GAS1, stronger effect = lower value 0.854 | locus YNL067W, strain RPL9B, stronger effect = lower value 1.02 | locus YNL153C, strain GIM3, stronger effect = lower value 1 | locus YNL233W, strain BNI4, stronger effect = lower value 0.99 | locus YNL250W, strain rad50, stronger effect = lower value 1.01 | locus YNL271C, strain bni1, stronger effect = lower value 0.998 | locus YNL298W, strain CLA4, stronger effect = lower value 1.01 | locus YNL307C, strain MCK1, stronger effect = lower value 1.01 | locus YNR052C, strain pop2, stronger effect = lower value 1.01 | locus YOL012C, strain htz1 0.802 | locus YOL147C, strain pex11, stronger effect = lower value 1.01 | locus YOR061W, strain CKA2, stronger effect = lower value 1.01 | locus YOR069W, strain VPS5, stronger effect = lower value 1.01 | locus YOR136W, strain idh2, stronger effect = lower value 1.01 | locus YOR144C, strain elg1, stronger effect = lower value 1.01 | locus YOR184W, strain ser1, stronger effect = lower value 1.01 | locus YOR316C, strain cot1, stronger effect = lower value 1.01 | locus YPR119W, strain clb2, stronger effect = lower value 1.01 | locus YPR141C, strain kar3, stronger effect = lower value 1.02 | locus YPR163C, strain tif3, stronger effect = lower value 1.02 | locus YPR167C, strain met16, stronger effect = lower value 1.01 | strain wtn01, stronger effect = lower value 1
